About 83,000 compounds went through this panel and 20% of them were active in at least one assay; those are over-represented in the sample as a whole.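 How to read the values: 0–100, growth inhibition (40 = 60% inhibited); 0, no net growth; -100 to 0, cell death (-40 = 40% of starting cells died; -100 = all dead).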 Values without a mark were called inactive. Active and inactive are the calls of the source.

For the test, the system named is ACHN renal. The experiment in a line: NCI-60 one-dose screen, 48 h (100 = growth as untreated, 0 = no growth, -100 = all killed). To be noted: 10 µM unless noted. How it is done: Growth inhibition of the ACHN human tumor cell line is measured as a screen for anti-cancer activity. Cells are grown in 96 well plates and exposed to the test compound for 48 hours. Compounds are tested at a single concentration, which is 10^-5 M for most compounds. The reported endpoint is percent growth (GI% or GIPRCNT), where numbers from 0 - 100% represent growth inhibition, and numbers from -100% - 0 represent cell death. For example, a value of 40 represents 60% growth inhibition. A value of 0 means no net growth occurred over the course of the experiment. A value of -40 indicates 40% of cells at the beginning of the experiment died by the end of the experiment. A value of -100 means all cells are dead at the end of the experiment.
NCI-60 Human Tumor Cell Lines Screen was performed using the standard one-dose NCI protocol, which is described in more detail at https://dtp.cancer.gov/discovery_development/nci-60/default.htm.
Compounds with GIPRCNT values below 10 were considered active. Activity score was based on GIPRCNT using the following formula: […]
Score is 0 for GIPRCNT values of 100 or above, 50 for GIPRCNT values of 0, and 100 for GIPRCNT values of -100.
On to `Cn1ncc2c(Nc3ccccc3Cl)nc(Cl)nc21`, for which the growth is 95.6%.
Take `O=C1Nc2ccccc2/C1=N/c1nc(-c2ccc(Cl)cc2)cs1`: the growth was 80.2%.
Take `COc1ccc(Cn2nc3c(c2-c2cc(OC)c(OC)c(OC)c2)-c2oncc2CC3)cc1`: the growth is 91.9%.
For `O=C(N=Nc1c(O)[nH]c2ccc(F)cc12)c1cc2ccccc2[nH]1`, the growth was 100%.
As for `CCN(CC)CCCC(C)Nc1c2c(nc3ccc(OC)cc13)CCCC2` (stereo not given), the growth is 96.4%.
The value for `Cc1ccccc1-c1cc(Cc2ccc(F)cc2)c(=O)[nH]n1` was 105%; that for `O=C1CCCN1c1cccc2cccnc12` was 102%.
In the case of `NC(=S)N/N=C(/c1ccccc1)c1ccccc1N`, the growth is 90.6%.
For the compound `N#Cc1c(Nc2ccccc2)nn2cc(-c3nc4ccccc4s3)c(N)nc12`, the growth was 59%.
Consider `CCCCOc1ccc(/C=N/Nc2cc(C)nc3ccc(Cl)cc23)cc1`, for which the growth was -95.5% (active).
In the case of `CCCCCCCCCCN=C(N)N=C(N)N`, the growth is 40.1%.
With `COc1ccc(C(=O)/C=C/c2cn(Cc3ccc(Cl)cc3)c3ccccc23)cc1` the figure was 62.1%.
Regarding `Clc1ccc(N2N=C(c3cccc(Nc4ccncc4)c3)CC2c2ccc3c(c2)OCO3)cc1` (stereo not given), the growth is 41.6%.
As for `O=C(N/N=C/c1ccncc1)c1ccccc1Nc1cccc(C(F)(F)F)c1`, the growth is 90.5%.
In the case of `c1ccc(CCSc2ncnc3nc[nH]c23)cc1`, the growth is 90.7%.
With `CCCCCCCCCCCCCCCC(=O)OC[C@@]1(O)C[C@@]23CC[C@@H]4C(C)(C)CCC[C@@]4(C)[C@@H]2CC[C@H]1C3`, the growth is 106%.
The value for `O=C(OCc1nc2nc(Cl)nc(N3CCOCC3)c2[nH]1)n1ccnc1` was -100% (active).
Turning to `COC(=O)CCCCCCCCC1(C)C=CC(C(C)O)=CC1` (stereo not given), the growth was 114%.
Turning to `CN1CCN(C(=O)[C@]2(C)CC[C@]3(C)CC[C@]4(C)C(=CC(=O)[C@@H]5[C@@]6(C)CCC(=O)NC(C)(C)[C@@H]6CC[C@]54C)[C@@H]3C2)CC1`, the growth was 108%.
The value for `Cc1cc(C)c(C=O)c(C)c1` was 108%.
As to `CCOC(=O)c1ccc(Nc2ccnc(SCC(=O)c3ccc(C#N)cc3)n2)cc1`, the growth was 80%.
As to `CC(=O)OC1CCC2(C)C(CCC3C4CC=C(C(C)=O)C4(C)OC(=O)CC32)C1` (stereo not given), the growth was 7.04% (active).
For `O=C1Nc2c(ccc(Cl)c2Cl)/C1=C/c1ccccn1`, the growth is 72.6%.
The value for `CCN(CC)CCSCCCNc1c(C)cnc2cc(Cl)ccc12` was 94.6%; that for `Cn1c(COC(=O)NCCn2ccnc2)nc2c(N3CCOCC3)nc(-c3ccccc3)nc21` was -100% (active); that for `COc1ccc(-c2cnnc3c(-c4cccc(C(F)(F)F)c4)cnn23)cc1` was 14.9%.
With `COC(=O)C1NC(=S)N(c2ccc(Cl)cc2)C1/C=C/c1ccccc1` (stereo not given), the growth is 96.3%.
Consider `Cc1cccc(Oc2ccc(Nc3ncnc4ccc(NC(=O)CN(C)C)cc34)cc2Cl)c1`, for which the growth was 16.8%.
For `COc1ccc(C2CC(c3cccc(Nc4ccncc4)c3)=NN2c2ccc(Cl)cc2)cc1` (stereo not given), the growth is 46.7%.
As for `CC(C)(C)CC(C)(C)Nc1c(-c2ccc(C(F)(F)F)cc2)nc2cnccn12`, the growth was 87%.
As for `Fc1ccc(-n2cc(COc3ncnc4sc5c(c34)CCCC5)nn2)cc1Cl`, the growth was 102%.
Take `O=C(Nc1cccc(C2=NCCN2)c1)c1ccc(OCCCOc2ccc(C(=O)Nc3cccc(C4=NCCN4)c3)cc2)cc1`: the growth is 75.3%.
In the case of `O=C(c1ccccc1)N1N=C(c2ccc(-n3ccc(C(F)(F)F)n3)cc2)CC1c1ccc[nH]1` (stereo not given), the growth was 90.6%.
With `CCNC(=O)c1[nH]cc(-c2ccc(OC)cc2)c1-c1cc(OC)cc(OC)c1`, the growth is 67.3%.
On to `COc1cc(NCC(O)CN(CC(C)C)CC(C)C)c2nc(C)ccc2c1` (stereo not given), for which the growth is 89.4%.
As for `BrC(Br)(Br)c1cnc2ccccc2n1`, the growth is -51.6% (active).
With `CCN(CCNc1cc(OC)cc2cccnc12)CCc1ccccc1`, the growth is 84.1%.
With `CS(=O)(=O)OCCN(CCOS(C)(=O)=O)c1ccc(/C=N/Nc2ccc([N+](=O)[O-])cc2[N+](=O)[O-])cc1`, the growth is 84.6%.
For the compound `COc1ccc2nc(N=Nc3c(O)ccc4ccccc34)sc2c1`, the growth was 17.2%.
In the case of `COc1cc(C(=O)c2cnc(-c3ccc4cc[nH]c4c3)[nH]2)cc(OC)c1OC`, the growth is 15.5%.

(Values after PubChem BioAssay (NCI).)
